Measurements reported in article PMC5540273 (PLoS ONE, 2017).
Where “and” joins values, the source holds several entries; their conditions need not be identical. Identical values can stand only once. Like-named read-outs stand apart in the source and are kept apart here.

Tests used:
NDR1 = system: T1, NDR1; details: n = 1
T1 construct: gene STK38

NDR2 = details: concentration: 1 μM, replicates: in singlicate; n = 1
NEK10 = details: n = 1
NEK11 = details: concentration: 1 μM, replicates: in singlicate; n = 1
NEK1 = details: concentration: 1 μM, replicates: in singlicate; n = 1
NEK2 = details: n = 1
NEK3 = details: n = 1
NEK4 = details: n = 1
NEK5 = details: n = 1
NEK6 = details: concentration: 1 μM, replicates: in singlicate; n = 1
[1] = concentration: 1 μM, replicates: in singlicate
[2] = concentration: 1 μM,replicates: in singlicate, 1 µM
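Also: KINOMEscan kinase panel screen.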

| SMILES | %Inh (NDR1; [1]) [%] | %Inh (NDR2) [%] | %Inh (NEK10; [1]) [%] | %Inh (NEK11) [%] | %Inh (NEK1) [%] | %Inh (NEK2; [1]) [%] | %Inh (NEK3; [1]) [%] | %Inh (NEK4; [1]) [%] | %Inh (NEK5; [1]) [%] | %Inh (NEK6) [%] | %Inh (NDR1; [2]) | %Inh (NEK10; [2]) | %Inh (NEK2; [2]) | %Inh (NEK3; [2]) | %Inh (NEK4; [2]) | %Inh (NEK5; [2]) |
| --- | --- | --- | --- | --- | --- | --- | --- | --- | --- | --- | --- | --- | --- | --- | --- | --- |
| CS(=O)(=O)c1ccc(-c2c(-c3ncn[nH]3)sc(N3CCOCC3)c2C#N)cc1 | 18 | 0 | 36 | 0 | 4 | 0 | 40 | 0 | 7 | 31 |  |  |  |  |  |  |
| Cc1c(Cn2ccn3c(=O)cc(N4CCOCC4)nc23)cccc1C(F)(F)F [GSK2289044] | 31 | 0 | 0 | 0 | 0 | 8 | 0 | 0 | 2 | 0 |  |  |  |  |  |  |
| CCCc1ccc(S(=O)(=O)NC2CCN(c3ccnc(Nc4ccc(F)cc4)n3)C2)cc1 (stereo not drawn) [GSK1379715] | 0 | 0 | 3 | 1 | 88 | 0 | 4 | 5 | 10 | 0 |  |  |  |  |  |  |
| Cc1cc(-c2ccc3c(c2)CC[C@@H](N[C@@H](C)c2ccccc2)C3)cnc1N.Cl [GW412617] | 0 | 0 | 63 | 20 | 0 | 3 | 0 | 16 | 0 | 14 |  |  |  |  |  |  |
| Cc1cccc(-c2nc(Nc3ccc4[nH]ncc4c3)c3ccccc3n2)n1 [GW857175] | 26 | 5 | 54 | 7 | 0 | 4 | 18 | 27 | 8 | 3 |  |  |  |  |  |  |
| Cc1cccc(-c2nc(-c3ccc(S(C)(=O)=O)cc3)sc2-c2ccnc(NCCc3ccccc3)c2)c1 | 1 | 0 | 14 | 0 | 0 | 0 | 30 | 0 | 2 | 0 |  |  |  |  |  |  |
| Cc1ccccc1-n1cnc2c(N)ncnc21 [SKF-97510] | 0 | 20 | 0 | 0 | 11 | 0 | 0 | 0 | 9 | 0 |  |  |  |  |  |  |
| Cc1cccc(-c2nc(Nc3ccncc3)c3ccccc3n2)n1 [GW855857] | 8 | 6 | 0 | 0 | 0 | 0 | 30 | 0 | 10 | 21 |  |  |  |  |  |  |
| CC(C)(C)c1ccc(C(=O)Nc2cn3cc(Cl)ccc3n2)cc1 | 99.7 | 0 | 4 | 0 | 0 | 0 | 21 | 0 | 0 | 0 |  |  |  |  |  |  |
| Cc1ccc(-c2cc(-c3c[nH]nc3-c3ccccn3)ccn2)cc1 [GW684088] | 20 | 47 | 0 | 30 | 0 | 0 | 8 | 0 | 11 | 0 |  |  |  |  |  |  |
| O=C1NC(=O)C(N2CCc3ccccc32)=C1c1ccccc1Cl [SB-373598] | 12 | 0 | 18 | 0 | 0 | 1 | 7 | 15 | 9 | 0 |  |  |  |  |  |  |
| NC(=O)c1nnc2ccccc2c1N | 20 | 0 | 85 | 0 | 0 | 16 | 31 | 4 | 3 | 10 |  |  |  |  |  |  |
| CN(C)CCN(C)C(=O)c1cc(-c2ccncc2)c(-c2ccc(Cl)c(O)c2)o1.Cl.Cl [SB-710397] | 1 | 36 | 33 | 29 | 0 | 0 | 26 | 20 | 8 | 0 |  |  |  |  |  |  |
| CSc1nn2c(=O)cc(N3CCOCC3)nc2n1Cc1cccc(C(F)(F)F)c1C [GSK2363608] |  | 0 |  | 0 | 0 |  |  |  |  | 0 | 17% and 8% | 8% and 28% | 100% and 1% | 14% and 3% | 0% and 16% | 23% and 0% |
| Cc1ccc(NC(=O)Nc2cc(C(C)(C)C)nn2-c2ccccc2)cc1 [GSK1014915] | 0 | 0 | 19 | 0 | 0 | 12 | 8 | 10 | 0 | 0 |  |  |  |  |  |  |
| COc1ccc(C2=C(Nc3cccc(C(=O)O)c3)C(=O)NC2=O)cc1 [SB-390765] | 2 | 13 | 2 | 30 | 0 | 10 | 31 | 23 | 0 | 13 |  |  |  |  |  |  |
| COc1cccc(-c2cc(-c3c[nH]nc3-c3ccccn3)ccn2)c1 [GW680338] | 16 | 19 | 4 | 0 | 0 | 0 | 5 | 13 | 14 | 0 |  |  |  |  |  |  |
| Fc1cc(Cl)ccc1Nc1ccnc2cc(-c3ccc(CN4CCCCC4)o3)ccc12 [GW560116] | 9 | 18 | 5 | 4 | 0 | 0 | 0 | 0 | 4 | 0 |  |  |  |  |  |  |

| SMILES | %Inh (NDR1; [1]) [%] | %Inh (NDR2) [%] | %Inh (NEK10; [1]) [%] | %Inh (NEK11) [%] | %Inh (NEK1) [%] | %Inh (NEK2; [1]) [%] | %Inh (NEK3; [1]) [%] | %Inh (NEK4; [1]) [%] | %Inh (NEK5; [1]) [%] | %Inh (NEK6) [%] | %Inh (NDR1; [2]) | %Inh (NEK10; [2]) | %Inh (NEK2; [2]) | %Inh (NEK3; [2]) | %Inh (NEK4; [2]) | %Inh (NEK5; [2]) |
| --- | --- | --- | --- | --- | --- | --- | --- | --- | --- | --- | --- | --- | --- | --- | --- | --- |
| Cc1ccc(NC(=O)Nc2cccc(Cl)c2)cc1-c1ccc(C(=O)Nc2ccncc2)cc1 [GSK1398468] | 25 | 0 | 3 | 0 | 0 | 2 | 16 | 0 | 20 | 0 |  |  |  |  |  |  |
| Clc1cc(Cl)cc(Nc2ccnc(Nc3cc(Cl)cc(Cl)c3)n2)c1 [GSK175726] | 21 | 11 | 4 | 8 | 1 | 4 | 16 | 0 | 23 | 0 |  |  |  |  |  |  |
| COc1ccccc1CNC(=O)c1cc(C(=O)c2ccccc2C)c[nH]1 [GSK364507] | 0 | 0 | 6 | 0 | 0 | 0 | 8 | 14 | 13 | 17 |  |  |  |  |  |  |
| COc1ccc(CNC(=O)NC2CCN(c3ccnc(Nc4cc(OC)c(OC)c(OC)c4)n3)C2)cc1 (stereo not drawn) [GSK1379748] | 21 | 44 | 6 | 18 | 8 | 0 | 20 | 30 | 93.1 | 0 |  |  |  |  |  |  |
| COc1cc2nccc(Nc3ccc(NC(=O)c4ccc(C)cc4)c(O)c3)c2cc1OC.Cl [GW440132] | 0 | 0 | 0 | 0 | 2 | 0 | 0 | 0 | 14 | 0 |  |  |  |  |  |  |
| COc1cc2ncn(-c3cc(OCC4CCCO4)c(C(N)=O)s3)c2cc1OC (stereo not drawn) [GSK204607] | 12 | 10 | 0 | 0 | 11 | 28 | 5 | 0 | 10 | 0 |  |  |  |  |  |  |
| Cc1cc(N2Cc3ccccc3C2)nc(Nc2ccc(S(=O)(=O)N3CCOCC3)cc2)n1.Cl [GSK1669917] | 20 | 0 | 0 | 0 | 0 | 0 | 0 | 9 | 23 | 0 |  |  |  |  |  |  |
| CCn1c(-c2cccnc2O)nc2cnccc21 [SB-736715] | 0 | 0 | 0 | 0 | 0 | 0 | 21 | 0 | 0 | 0 |  |  |  |  |  |  |
| Cc1ccc(C(=O)Nc2ccc(Nc3ccnc4cc(-c5ccccn5)ccc34)cc2O)cc1.Cl [GW440146] | 6 | 0 | 0 | 2 | 0 | 0 | 0 | 14 | 0 | 0 |  |  |  |  |  |  |
| Cc1nnc(-c2ccc3occ(-c4ccc(S(C)=O)cc4)c3c2)[nH]1 (stereo not drawn) | 1 | 0 | 0 | 0 | 0 | 11 | 11 | 0 | 1 | 8 |  |  |  |  |  |  |
| Cn1ccc2ncnc(Oc3cccc(C(=O)Nc4ccccc4)c3)c21 | 14 | 0 | 0 | 0 | 0 | 0 | 0 | 0 | 0 | 17 |  |  |  |  |  |  |
| COc1cccc(NC(=O)NC2CCN(c3ccnc(Nc4ccc(F)cc4)n3)C2)c1 (stereo not drawn) [GSK1379721] | 9 | 27 | 0 | 2 | 0 | 1 | 6 | 0 | 29 | 0 |  |  |  |  |  |  |
| O=C(Nc1n[nH]c2cc(-c3cccc(F)c3F)ccc12)C1CC1 [SB-733894] | 5 | 0 | 0 | 0 | 0 | 5 | 39 | 3 | 0 | 0 |  |  |  |  |  |  |
| COc1ccc2nc(-c3cccc(C)n3)nc(Nc3ccncc3)c2c1 [GSK204919] | 0 | 0 | 3 | 7 | 0 | 0 | 0 | 11 | 17 | 0 |  |  |  |  |  |  |
| Cn1ccc2ncnc(Oc3ccc(NC(=O)Nc4ccccc4)cc3)c21 | 9 | 0 | 18 | 0 | 0 | 3 | 12 | 0 | 0 | 0 |  |  |  |  |  |  |
| Cc1c(O)cccc1Nc1ccnc2ccc(C(F)(F)F)cc12.Cl [GW466413] | 0 | 0 | 16 | 0 | 0 | 0 | 0 | 0 | 0 | 0 |  |  |  |  |  |  |
| Fc1cccc(COc2nnc(-c3ccc4c(c3)CCO4)o2)c1 | 0 | 4 | 0 | 0 | 10 | 0 | 12 | 0 | 0 | 0 |  |  |  |  |  |  |
| C[C@@H]1CCCCN1c1cc(-c2ccc3c(N)n[nH]c3c2)nc(N)n1 [GSK2258759] | 24 | 12 | 0 | 0 | 0 | 3 | 10 | 0 | 8 | 0 |  |  |  |  |  |  |
